The values below come from PubChem BioAssay (NCI).

The panel holds about 83,000 compounds, 20% with a hit somewhere; the sample as a whole holds those more often.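 Compound tested at a single concentration for 48 hours in 96-well plates; a percent growth value below 10 was scored as active.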 A number with no mark means an inactive call. Active and inactive are the calls of the source.

Among the test systems are NCI-H23 lung; NCI-H226 lung; NCI-H322M lung; HOP-62 NSCLC; NCI-H460 lung; HOP-92 NSCLC; NCI-H522 lung; A549/ATCC NSCLC; 786-0 renal; COLO 205 colon; DU-145 prostate; K-562 leukemia; MALME-3M melanoma; MDA-MB-231 breast; RXF 393 renal; SF-268 CNS; SF-295 CNS; SF-539 CNS; UACC-257 melanoma; M14 melanoma.
Holding throughout (experiment): NCI-60 one-dose screen, 48 h (100 = growth as untreated, 0 = no growth, -100 = all killed)
Holding throughout (conditions): 10 µM unless noted

`ClCC(Cl)[C@@H]1CC2C=CC1C2` (stereo not given in full): the growth was 102% in the experiment with NCI-H23 lung; 91.7% in the experiment with NCI-H226 lung; 108% with NCI-H322M lung; 109% in the experiment on HOP-62 NSCLC; 113% in the experiment on NCI-H460 lung; 99.7% in the experiment on HOP-92 NSCLC. Moreover, the growth with NCI-H522 lung is 99.6%; in the experiment with A549/ATCC NSCLC, 89.1%; in the experiment with 786-0 renal it was 94.4%; in the experiment on COLO 205 colon, 127%; with DU-145 prostate, 113%; in the experiment on K-562 leukemia it was 105%. For the same compound, the growth with MALME-3M melanoma is 102%; with MDA-MB-231 breast, 96.8%; in the experiment on RXF 393 renal it was 105%; in the experiment on SF-268 CNS, 108%; with SF-295 CNS, 91.3%; in the experiment with SF-539 CNS, 110%. The results for the growth in the experiment on UACC-257 melanoma and with M14 melanoma were 105% and 112%, respectively.

In the case of `C1CCc2onc(-c3noc4c3CCCCC4)c2CC1`, the growth with NCI-H23 lung is 110%; in the experiment on NCI-H226 lung, 123%; in the experiment on NCI-H322M lung it was 102%; with HOP-62 NSCLC, 101%; in the experiment with NCI-H460 lung it was 140%; in the experiment on HOP-92 NSCLC, 93.6%. The growth in the experiment with NCI-H522 lung is 95.8%; in the experiment on A549/ATCC NSCLC, 102%; with 786-0 renal, 103%; in the experiment on COLO 205 colon it was 118%; in the experiment on DU-145 prostate, 118%; with K-562 leukemia it was 103%. Also, the growth was 106% with MALME-3M melanoma; 114% in the experiment on MDA-MB-231 breast; 139% with RXF 393 renal; 92.9% in the experiment on SF-268 CNS; 99.5% with SF-295 CNS; 104% in the experiment on SF-539 CNS. Further, the results for the growth with UACC-257 melanoma and in the experiment with M14 melanoma were 107% and 112%, respectively.

Consider `Nc1c(O)c(S(=O)(=O)O)c(O)c2c1C(=O)c1ccccc1C2=O`, for which the growth with NCI-H23 lung is 21.5%; in the experiment with NCI-H226 lung, 41.2%; in the experiment with NCI-H322M lung, 39%; with HOP-62 NSCLC it was 42.6%; with NCI-H460 lung, 8.34% (active); in the experiment on HOP-92 NSCLC, 14.4%. The growth was 7.56% (active) in the experiment on NCI-H522 lung; 19% in the experiment on A549/ATCC NSCLC; 59.6% with 786-0 renal; 6.29% (active) in the experiment with COLO 205 colon; 21.4% with DU-145 prostate; 22.1% in the experiment with K-562 leukemia. Besides, the growth in the experiment on MALME-3M melanoma was -0.703% (active); in the experiment with MDA-MB-231 breast, 42.3%; with RXF 393 renal, 75.3%; in the experiment with SF-268 CNS, 45.9%; in the experiment on SF-295 CNS, 12.8%; in the experiment with SF-539 CNS, 61.6%. Moreover, the growth with UACC-257 melanoma was 1.57% (active); with M14 melanoma, 35%.

In the case of `C=CC(=O)OC1CCC(C(C)(C)CC)CC1` (stereo not given), the growth is 108% in the experiment on NCI-H23 lung; 106% in the experiment with NCI-H226 lung; 110% with NCI-H322M lung; 103% in the experiment with HOP-62 NSCLC; 105% with NCI-H460 lung; 115% in the experiment with HOP-92 NSCLC. The growth was 100% with NCI-H522 lung; 109% in the experiment with A549/ATCC NSCLC; 105% in the experiment with 786-0 renal; 105% in the experiment with COLO 205 colon; 113% with DU-145 prostate; 109% in the experiment with K-562 leukemia. Further, the growth was 110% in the experiment with MALME-3M melanoma; 106% in the experiment with MDA-MB-231 breast; 113% in the experiment on RXF 393 renal; 102% with SF-268 CNS; 120% in the experiment with SF-295 CNS; 105% in the experiment with SF-539 CNS. For the same compound, the growth with UACC-257 melanoma was 115%; in the experiment on M14 melanoma it was 107%.

Take `Cc1cc(Cc2ccccc2)c(O)c(Cc2ccccc2)c1`: the growth is 82.5% in the experiment on NCI-H23 lung; 85.9% with NCI-H226 lung; 97.3% with NCI-H322M lung; 85.5% with HOP-62 NSCLC; 99.4% with NCI-H460 lung; 90% in the experiment on HOP-92 NSCLC. Further, the growth in the experiment on NCI-H522 lung is 78%; in the experiment on A549/ATCC NSCLC, 76.5%; in the experiment on 786-0 renal, 86.6%; in the experiment with COLO 205 colon it was 106%; with DU-145 prostate, 103%; in the experiment on K-562 leukemia, 82.6%. Also, the growth was 103% with MALME-3M melanoma; 91.6% in the experiment on MDA-MB-231 breast; 88.2% in the experiment with RXF 393 renal; 93.4% in the experiment on SF-268 CNS; 101% in the experiment on SF-295 CNS; 101% in the experiment with SF-539 CNS. The growth was 93.4% with UACC-257 melanoma and 91.5% with M14 melanoma.

Turning to `CCOc1ccccc1NC(=O)CCl`, the growth in the experiment with NCI-H23 lung was 71.4%; with NCI-H226 lung, 86.3%; in the experiment with NCI-H322M lung it was 107%; in the experiment with HOP-62 NSCLC it was 99.8%; in the experiment on NCI-H460 lung, 97.3%; in the experiment on HOP-92 NSCLC it was 103%. The growth in the experiment on NCI-H522 lung was 56.1%; in the experiment with A549/ATCC NSCLC, 100%; in the experiment on 786-0 renal, 108%; in the experiment with COLO 205 colon it was 104%; in the experiment with DU-145 prostate, 105%; in the experiment with K-562 leukemia it was 86.8%. Also, the growth was 92.2% in the experiment on MALME-3M melanoma; 83.8% in the experiment with MDA-MB-231 breast; 93.9% with RXF 393 renal; 91.7% in the experiment on SF-268 CNS; 87.4% in the experiment on SF-295 CNS; 114% in the experiment on SF-539 CNS. The growth is 102% in the experiment on UACC-257 melanoma and 79.1% in the experiment with M14 melanoma.

On to `CCCCCCCCCc1ccc(OC(C)=O)cc1`, for which the growth was 105% in the experiment with NCI-H23 lung; 99.7% with NCI-H226 lung; 96.8% in the experiment on NCI-H322M lung; 113% in the experiment on HOP-62 NSCLC; 103% in the experiment on NCI-H460 lung; 98.2% in the experiment with HOP-92 NSCLC. Moreover, the growth in the experiment with NCI-H522 lung is 99.4%; in the experiment with A549/ATCC NSCLC it was 98.9%; in the experiment on 786-0 renal, 101%; in the experiment on COLO 205 colon it was 113%; in the experiment with DU-145 prostate, 103%; with K-562 leukemia it was 101%. Moreover, the growth is 103% in the experiment on MALME-3M melanoma; 110% in the experiment on MDA-MB-231 breast; 111% in the experiment on RXF 393 renal; 101% in the experiment with SF-268 CNS; 96.6% with SF-295 CNS; 92.8% in the experiment on SF-539 CNS. The growth was 110% with UACC-257 melanoma and 99.5% in the experiment on M14 melanoma.

For `Nc1ncc([N+](=O)[O-])cn1`, the growth was 102% in the experiment with NCI-H23 lung; 103% with NCI-H226 lung; 95% in the experiment on NCI-H322M lung; 103% in the experiment with HOP-62 NSCLC; 111% with NCI-H460 lung; 93.7% in the experiment on HOP-92 NSCLC. Also, the growth in the experiment on NCI-H522 lung was 71.2%; with A549/ATCC NSCLC, 90.1%; in the experiment with 786-0 renal it was 105%; in the experiment with COLO 205 colon, 119%; with DU-145 prostate it was 104%; with K-562 leukemia, 108%. Besides, the growth with MALME-3M melanoma was 103%; with MDA-MB-231 breast, 98.4%; in the experiment on RXF 393 renal, 110%; in the experiment on SF-268 CNS it was 98.4%; with SF-295 CNS, 105%; in the experiment on SF-539 CNS, 105%. Moreover, the figures for the growth in the experiment on UACC-257 melanoma and in the experiment on M14 melanoma were 84.7% and 100%, respectively.

As to `C=CCC(OC(C)=O)c1ccc(C(C)C)cc1` (stereo not given), the growth is 108% in the experiment with NCI-H23 lung; 106% with NCI-H226 lung; 120% in the experiment on NCI-H322M lung; 109% with HOP-62 NSCLC; 106% in the experiment on NCI-H460 lung; 86.7% with HOP-92 NSCLC. Also, the growth is 86.6% in the experiment on NCI-H522 lung; 92.3% in the experiment with A549/ATCC NSCLC; 108% in the experiment with 786-0 renal; 122% with COLO 205 colon; 118% in the experiment on DU-145 prostate; 108% with K-562 leukemia. Further, the growth in the experiment with MALME-3M melanoma is 124%; in the experiment with MDA-MB-231 breast, 122%; in the experiment on RXF 393 renal, 113%; in the experiment with SF-268 CNS, 110%; with SF-295 CNS it was 126%; with SF-539 CNS it was 104%. Also, the results for the growth with UACC-257 melanoma and in the experiment on M14 melanoma were 105% and 114%, respectively.
